# Source: ChEMBL document CHEMBL1961873, “Compounds: GSK PKIS; Assays: Nanosyn kinase panel” (2012)
# Assays:
# [1] = target: Mast/stem cell growth factor receptor Kit (Homo sapiens) (UniProt P10721); conditions: at 1 µM
# [2] = system: Mast/stem cell growth factor receptor Kit (Homo sapiens), P10721 [D816V]; conditions: at 0.1 µM
# [3] = system: Mast/stem cell growth factor receptor Kit (Homo sapiens), P10721 [D816V]; conditions: at 1 µM
# [4] = system: Mast/stem cell growth factor receptor Kit (Homo sapiens), P10721 [T670I]; conditions: at 0.1 µM
# [5] = system: Mast/stem cell growth factor receptor Kit (Homo sapiens), P10721 [T670I]; conditions: at 1 µM
# [6] = system: Mast/stem cell growth factor receptor Kit (Homo sapiens), P10721 [V560G]; conditions: at 0.1 µM
# [7] = system: Mast/stem cell growth factor receptor Kit (Homo sapiens), P10721 [V560G]; conditions: at 1 µM
# [8] = target: Tyrosine-protein kinase Lck (Homo sapiens) (UniProt P06239); conditions: at 0.1 µM
# [9] = target: Tyrosine-protein kinase Lck (Homo sapiens) (UniProt P06239); conditions: at 1 µM
# [10] = target: Leukocyte tyrosine kinase receptor (Homo sapiens) (UniProt P29376); conditions: at 0.1 µM
# Leukocyte tyrosine kinase receptor (Homo sapiens), sequence (P29376 whole entry): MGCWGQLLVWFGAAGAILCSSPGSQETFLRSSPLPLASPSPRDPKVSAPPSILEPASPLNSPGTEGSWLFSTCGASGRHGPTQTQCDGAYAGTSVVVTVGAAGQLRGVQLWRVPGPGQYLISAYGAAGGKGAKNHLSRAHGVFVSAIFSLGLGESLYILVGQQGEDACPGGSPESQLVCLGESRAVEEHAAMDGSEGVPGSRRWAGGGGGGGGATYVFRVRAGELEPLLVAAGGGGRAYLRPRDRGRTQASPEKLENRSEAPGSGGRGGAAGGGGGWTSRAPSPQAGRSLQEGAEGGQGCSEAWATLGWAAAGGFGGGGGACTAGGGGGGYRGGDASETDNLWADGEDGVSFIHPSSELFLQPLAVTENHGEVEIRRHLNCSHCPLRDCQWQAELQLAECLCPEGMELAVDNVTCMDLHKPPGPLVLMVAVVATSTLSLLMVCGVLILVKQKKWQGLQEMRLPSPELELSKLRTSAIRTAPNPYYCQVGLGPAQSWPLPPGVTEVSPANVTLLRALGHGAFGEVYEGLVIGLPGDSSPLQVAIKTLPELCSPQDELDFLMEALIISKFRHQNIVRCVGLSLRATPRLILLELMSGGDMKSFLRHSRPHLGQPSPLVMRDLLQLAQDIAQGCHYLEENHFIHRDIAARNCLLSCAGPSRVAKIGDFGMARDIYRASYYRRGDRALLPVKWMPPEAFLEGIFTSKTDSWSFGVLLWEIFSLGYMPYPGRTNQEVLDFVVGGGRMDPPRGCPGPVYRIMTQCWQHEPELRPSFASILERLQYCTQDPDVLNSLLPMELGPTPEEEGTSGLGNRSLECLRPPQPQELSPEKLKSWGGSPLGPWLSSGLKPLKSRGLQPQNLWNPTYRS
# Mast/stem cell growth factor receptor Kit (Homo sapiens), sequence (P10721 whole entry): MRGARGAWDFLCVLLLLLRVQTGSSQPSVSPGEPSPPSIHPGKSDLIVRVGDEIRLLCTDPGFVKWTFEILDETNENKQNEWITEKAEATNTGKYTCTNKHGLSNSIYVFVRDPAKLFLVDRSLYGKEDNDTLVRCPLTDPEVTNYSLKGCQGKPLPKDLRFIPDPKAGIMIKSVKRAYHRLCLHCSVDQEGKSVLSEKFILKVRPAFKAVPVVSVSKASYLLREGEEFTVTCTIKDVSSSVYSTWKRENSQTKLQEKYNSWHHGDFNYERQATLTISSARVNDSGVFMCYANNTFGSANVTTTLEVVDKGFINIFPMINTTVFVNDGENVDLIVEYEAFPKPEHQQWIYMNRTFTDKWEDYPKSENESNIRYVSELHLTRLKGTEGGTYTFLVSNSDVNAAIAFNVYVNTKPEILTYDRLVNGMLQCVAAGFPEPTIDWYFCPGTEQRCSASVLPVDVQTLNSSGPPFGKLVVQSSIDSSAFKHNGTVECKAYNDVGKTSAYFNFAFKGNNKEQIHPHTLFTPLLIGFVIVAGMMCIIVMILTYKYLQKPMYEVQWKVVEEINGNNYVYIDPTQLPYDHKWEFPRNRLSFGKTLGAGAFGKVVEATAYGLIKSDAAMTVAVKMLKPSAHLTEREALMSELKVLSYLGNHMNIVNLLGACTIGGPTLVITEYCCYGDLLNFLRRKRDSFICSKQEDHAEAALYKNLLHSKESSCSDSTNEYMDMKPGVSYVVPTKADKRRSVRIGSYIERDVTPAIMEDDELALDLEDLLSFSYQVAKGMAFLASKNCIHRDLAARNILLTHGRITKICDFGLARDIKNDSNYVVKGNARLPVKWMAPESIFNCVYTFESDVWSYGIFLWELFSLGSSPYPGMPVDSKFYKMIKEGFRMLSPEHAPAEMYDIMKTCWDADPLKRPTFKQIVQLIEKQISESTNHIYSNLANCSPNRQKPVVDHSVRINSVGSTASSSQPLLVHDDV
# Mast/stem cell growth factor receptor Kit (Homo sapiens), P10721 [D816V], sequence (P10721 whole entry D816V): as the sequence (P10721 whole entry) above, with D816V counted along it
# Mast/stem cell growth factor receptor Kit (Homo sapiens), P10721 [V560G], sequence (P10721 whole entry V560G): as the sequence (P10721 whole entry) above, with V560G counted along it
# Mast/stem cell growth factor receptor Kit (Homo sapiens), P10721 [T670I], sequence (P10721 whole entry T670I): as the sequence (P10721 whole entry) above, with T670I counted along it
# Tyrosine-protein kinase Lck (Homo sapiens), sequence (P06239 2-509 limits assumed): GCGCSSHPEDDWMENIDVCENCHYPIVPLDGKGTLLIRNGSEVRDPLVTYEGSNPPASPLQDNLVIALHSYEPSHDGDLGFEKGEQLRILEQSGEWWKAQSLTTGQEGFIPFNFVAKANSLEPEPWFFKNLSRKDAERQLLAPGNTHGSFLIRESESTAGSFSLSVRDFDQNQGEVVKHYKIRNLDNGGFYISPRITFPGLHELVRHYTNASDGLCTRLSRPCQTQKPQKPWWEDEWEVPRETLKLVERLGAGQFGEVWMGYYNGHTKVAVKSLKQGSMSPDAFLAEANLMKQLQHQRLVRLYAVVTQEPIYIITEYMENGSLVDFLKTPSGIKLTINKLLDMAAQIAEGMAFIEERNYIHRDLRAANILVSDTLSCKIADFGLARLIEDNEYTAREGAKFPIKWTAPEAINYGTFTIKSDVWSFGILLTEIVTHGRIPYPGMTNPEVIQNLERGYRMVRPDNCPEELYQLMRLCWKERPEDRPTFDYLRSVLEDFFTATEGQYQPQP
SMILES,inhibition [1] [%],inhibition [2] [%],inhibition [3] [%],inhibition [4] [%],inhibition [5] [%],inhibition [6] [%],inhibition [7] [%],inhibition [8] [%],inhibition [9] [%],inhibition [10] [%]
CCn1c(-c2nonc2N)nc2ccccc21,4.28,1.78,-1.08,2.82,0.55,1.72,1.6,0.68,3.03,5.66
Fc1ccc(-c2nn3ncccc3c2-c2ccnc(Nc3ccc4c(c3)OCCO4)n2)cc1,91.9,3.55,4.13,5.56,27.3,16.3,64.5,44.7,85.1,3.99
Nc1nc(-c2ccc(F)cc2)c(-c2ccc3ncccc3n2)s1,9.66,1.91,5.04,4.73,5.34,2.59,2.66,9.43,16.7,3.99
CC(C)COC(=O)c1ccc2c(c1)/C(=C/Nc1ccc(S(N)(=O)=O)cc1)C(=O)N2,24.6,2.4,35.2,-2.43,6.53,2.21,5.62,0.55,13.9,0.07
CC(=O)NCc1cccc(C#Cc2cncnc2Nc2ccc(OCc3cccc(F)c3)c(Cl)c2)c1,0.4,-2.07,-2.37,1.52,1.39,1.82,-0.41,0.34,1.6,1.56
N#Cc1c(NC(=O)c2ccc(F)cc2)sc2c1CCCC2,5.86,-0.47,2.78,-0.92,1.72,-0.83,0.9,0.7,0.45,1.24
CNC(=O)c1cccc(C#Cc2cncnc2Nc2ccc(OCc3cccc(F)c3)c(Cl)c2)c1,8.09,0.89,3.12,0.83,3.3,1.32,5.48,1.2,1.35,1.28
CCCN1CCC(c2ccc(Nc3nc(Nc4cc(F)ccc4C(N)=O)c4cc[nH]c4n3)c(OC)c2)CC1,23.6,7.89,4.96,4.05,8.96,-2.53,1.43,2.44,9.44,94.6
CCn1c(-c2nonc2N)nc2c(C#CC(C)(C)O)ncc(OC3CCNCC3)c21,3.87,4.97,6.05,1.16,-0.54,-0.47,0.39,2.33,4.05,1.83
CCCN(CCS(C)(=O)=O)Cc1ccc(-c2ccc3ncnc(Nc4ccc(OCc5cccc(F)c5)c(Cl)c4)c3c2)o1,4.79,1.86,4.14,2.58,3.62,1.8,3.3,2.06,5.97,2.12
CS(=O)(=O)CCNCc1coc(-c2ccc3ncnc(Nc4ccc(OCc5ccccc5)cc4)c3c2)c1,8.33,0.03,1.72,2.17,3.24,0.76,2.94,3.8,14.4,4.91
Fc1ccc(-c2cc(-c3c[nH]nc3-c3ccccn3)ccn2)cc1,6.81,1.94,4.27,4.29,8.03,-3.44,1.08,1.94,2.35,4.6
Nc1nc(-c2cccc(Cl)c2)c(-c2ccc3ncccc3n2)s1,7.87,1.78,8.71,4.73,6.56,-0.42,-0.36,2.31,8.23,6.27
Clc1ccc(-c2nn3ncccc3c2-c2ccnc(Nc3ccccc3)n2)cc1,66.9,1.51,-1.04,-3.61,9.51,3.31,39.8,13.9,60,1.38
CCNC(=O)O[C@H]1CN[C@H](C#Cc2cc3ncnc(Nc4ccc(OCc5cccc(F)c5)c(Cl)c4)c3s2)C1,2.58,2.43,3.63,2.76,0.45,0.45,5,3.42,3.76,3.21
COC(=O)Nc1nc2ccc(Oc3ccc(NC(=O)Nc4cccc(Cl)c4)cc3)cc2[nH]1,90.8,-0.72,-1.6,22.5,57.1,69.5,91.2,2.47,9.47,2.31
O=C(O[C@H]1CN[C@H](C#Cc2cc3ncnc(Nc4ccc(Cc5ccccc5)cc4)c3s2)C1)N1CCOCC1,3.44,8.25,1.8,1.94,0.93,-0.42,-0.08,2.19,8.13,1.17

SMILES,inhibition [1] [%],inhibition [2] [%],inhibition [3] [%],inhibition [4] [%],inhibition [5] [%],inhibition [6] [%],inhibition [7] [%],inhibition [8] [%],inhibition [9] [%],inhibition [10] [%]
COc1cc2c(cc1Nc1nc(Nc3ccsc3C(N)=O)c3cc[nH]c3n1)N(C(=O)CN(C)C)CCC2(C)C,67.6,3.34,7.2,5.12,16.2,5.02,17.8,0.99,4.76,95.3
COc1ccc2c(-c3ccnc(Nc4cccc(OC(F)(F)F)c4)n3)cnn2n1,45.9,7.04,6.99,2.93,11.2,-0.57,5.63,1.54,5.72,3.12
N#Cc1c(NC(=O)CN2CCOCC2)sc2c1CCCC2,7.99,3.63,3.93,4.93,3.32,2.47,3.82,1.87,4.64,4.93
Fc1cccc(COc2ccc(Nc3ncnc4sc(-c5ccco5)cc34)cc2Cl)c1,6.21,3.37,6.34,2.63,3.7,-0.3,0.57,3.21,5.67,3.44
COc1ccc(-c2nn3ncccc3c2-c2ccnc(Nc3ccc4c(c3)OCCO4)n2)cc1,85.2,-1.73,0.8,3.74,34.7,9.03,61.7,34.8,66.8,3.69
COC(=O)c1sc(-n2cnc3cc(OC)c(OC)cc32)cc1OCc1ccccc1C(F)(F)F,11.8,2.28,2.88,4.55,7.23,-0.04,2.01,4.87,32.2,5.2
c1ccc(COc2ccc(Nc3ncnc4ccc(-c5ccco5)cc34)cc2)cc1,-0.06,-2.23,-0.29,0.67,-1.15,2.08,1.66,0.84,4.49,0.59
O=S(=O)(CCNCc1ccc(-c2ccc3ncnc(Nc4ccc(OCc5cccc(F)c5)c(Cl)c4)c3c2)o1)c1ccccc1,9.57,3.44,6.21,3.42,5.36,0.27,-1.16,3.99,8.49,5.14
COc1cc2ncn(-c3cc(OCc4ccccc4C(F)(F)F)c(C(=O)N(C)C)s3)c2cc1OC,3.36,0.31,3.99,-0.65,1.38,-2.81,1.25,2.04,11.2,1.37
COc1cccc(-c2c[nH]c3c(N/N=C/c4ccncc4)ncnc23)c1,88,8.75,38.7,7.21,51.1,4.19,19.6,35.1,82,3.15
CCOc1ccc2c(-c3ccnc(Nc4cccc(C(F)(F)F)c4)n3)cnn2n1,17.8,0.23,2.91,1.24,3.49,-1.27,0.29,2.98,7.3,2.51
CCn1c(-c2nonc2N)nc2cnc(Oc3cccc(NC(=O)c4ccc(N(C)C)cc4)c3)cc21,1.33,0.14,-1.44,0.35,-0.9,-2.78,2.28,-0.65,1.33,1.6
NS(=O)(=O)c1ccc(N/N=C2\C(=O)Nc3ccc4ncccc4c32)cc1,90.7,5.95,23.6,10.2,69.4,3.66,36.8,5.5,30.1,2.17
CCc1nn2ncccc2c1-c1ccnc(NC2CC2)n1,7.72,0.04,1.83,1.32,2.12,0.78,3.12,2.82,6.75,3.02
CCn1c(-c2nonc2N)nc2c(C#CC(C)(C)O)nc(OC[C@H](N)c3ccccc3)cc21,1.58,1.78,10,0.36,0.72,3.28,-0.5,2.85,3.65,5.32
CN1CCC(n2cnc(-c3ccc(F)cc3)c2-c2ccnc(Nc3ccccc3)n2)CC1,6,1.84,2.39,3.38,1.42,-1.35,4.06,4.17,20.5,2.75
